From PubChem BioAssay (NCI)
About 79,000 compounds went through this panel and 15% of them were active in at least one assay; those are over-represented in the sample as a whole. The source made the active and inactive calls. No stated cut-off is given here; in the data, active means growth inhibition above about 70%; inactive means the rest.

Experiments:
[1] = NCI Yeast Anticancer Drug Screen. Data for the wt2 strain (AID 169);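 further: 0% = growth of vehicle-treated yeast cultures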; settings: S. cerevisiae wt2 strain growth inhibition, hits give high values
How it was run: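 Yeast cells were exposed to test compounds, and growth inhibition was measured relative to vehicle-treated controls.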

[2] = NCI Yeast Anticancer Drug Screen. Data for the mlh1 strain (AID 171);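 further: 0% = growth of vehicle-treated control cultures of the same strain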; settings: S. cerevisiae mlh1 strain growth inhibition, hits give high values
How it was run: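 Yeast carrying a defined genetic alteration in DNA damage repair or cell cycle control were exposed to test compounds. Growth inhibition was measured relative to vehicle-treated controls.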

[3] = NCI Yeast Anticancer Drug Screen. Data for the mlh1 rad18 strain (AID 175); settings: S. cerevisiae mlh1 rad18 strain growth inhibition, hits give high values
How it was run: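 Growth inhibition of the yeast strain was measured after compound exposure and expressed relative to vehicle-treated controls. The strain carries defined defects in DNA damage repair.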

[4] = NCI Yeast Anticancer Drug Screen. Data for the rad18 strain (AID 177); settings: S. cerevisiae rad18 mutant growth inhibition, hits give high values
How it was run: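 Yeast carrying a defined DNA damage repair alteration were exposed to compounds. Growth inhibition was expressed relative to vehicle-treated controls.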

[5] = NCI Yeast Anticancer Drug Screen. Data for the rad52 strain (AID 147);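 further: 0% = growth of vehicle-treated control cultures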; settings: S. cerevisiae rad52 mutant growth inhibition, hits give high values
How it was run: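 Yeast strain carrying a DNA damage repair alteration was exposed to test compounds. Growth inhibition was measured relative to vehicle-treated controls.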

[6] = NCI Yeast Anticancer Drug Screen. Data for the wt1 strain (AID 149);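 further: 0% = growth of vehicle-treated wt1 cultures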; settings: S. cerevisiae wt1 strain (SPY 50644) growth inhibition, hits give high values
How it was run: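 Readout: yeast growth inhibition, normalised to vehicle controls, in the wt1 strain exposed to test compounds.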

[7] = NCI Yeast Anticancer Drug Screen. Data for the rad50EPP+ strain (AID 151);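 further: 0% = growth of vehicle-treated control cultures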; settings: S. cerevisiae rad50 mutant strain, hits give high values
How it was run: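 Yeast strain carrying rad50 alteration (rad50EPP+) exposed to compounds; growth inhibition measured relative to vehicle-treated controls.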

[8] = NCI Yeast Anticancer Drug Screen. Data for the mgt1 strain (AID 153); settings: S. cerevisiae mgt1 mutant growth inhibition, hits give high values
How it was run: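 Yeast mgt1 strain (DNA repair/cell-cycle alteration panel) exposed to compounds; growth inhibition measured relative to vehicle-treated controls.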

[9] = NCI Yeast Anticancer Drug Screen. Data for the rad50 strain (AID 155);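 further: 0% = growth of vehicle-only cultures of the same strain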; settings: S. cerevisiae rad50 strain growth inhibition, hits give high values
How it was run: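 Compounds were tested on a yeast strain with an engineered DNA damage repair alteration; the reported value is growth inhibition normalised to vehicle treatment.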

[10] = NCI Yeast Anticancer Drug Screen. Data for the mec2-1 strain (AID 157); settings: S. cerevisiae mec2-1 strain, hits give high values
How it was run: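 mec2-1 yeast strain, carrying an alteration in DNA damage repair or cell cycle control, was exposed to compounds; growth inhibition was measured relative to vehicle-treated controls.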

[11] = NCI Yeast Anticancer Drug Screen. Data for the rad14 strain (AID 159);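 further: 0% = growth of vehicle-treated control cultures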; settings: S. cerevisiae rad14 strain growth inhibition, hits give high values
How it was run: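 Compound-treated yeast with a defined DNA-repair lesion; growth inhibition normalised to vehicle-treated cultures.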

[12] = NCI Yeast Anticancer Drug Screen. Data for the sgs1 mgt1 strain (AID 161);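 further: 0% = growth of cultures given vehicle only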; settings: S. cerevisiae sgs1 mgt1 strain, hits give high values
How it was run: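 Yeast cells carrying a defined DNA-repair defect were exposed to test compounds. Growth inhibition was measured relative to vehicle-treated controls.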

[13] = NCI Yeast Anticancer Drug Screen. Data for the CLN2oe strain (AID 163);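 further: 0% = growth of vehicle-only control cultures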; settings: S. cerevisiae CLN2oe strain, hits give high values
How it was run: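 Yeast cells carrying a defined cell-cycle control alteration were exposed to test compounds. Growth inhibition was scored against vehicle-treated control cultures.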

[14] = NCI Yeast Anticancer Drug Screen. Data for the cln2 rad14 strain (AID 165);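 further: 0% = growth equal to vehicle treated cultures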; settings: S. cerevisiae cln2 rad14 strain, hits give high values
How it was run: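 Yeast carrying cln2 and rad14 alterations (cell cycle control and DNA damage repair) were exposed to compounds. Growth inhibition was measured against vehicle-treated controls.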

[15] = NCI Yeast Anticancer Drug Screen. Data for the bub3 strain (AID 167); settings: S. cerevisiae bub3 mutant strain, hits give high values
How it was run: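 Growth of a checkpoint-deficient yeast mutant is measured after compound exposure. Values represent inhibition relative to vehicle.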

[16] = NCI Yeast Anticancer Drug Screen. Data for the sgs1 strain (AID 173);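 further: 0% = growth of vehicle-only control cultures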; settings: S. cerevisiae sgs1 mutant, hits give high values
How it was run: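 Yeast mutant strains carrying defined defects in DNA damage repair or cell cycle control were exposed to test compounds. Growth inhibition was scored against vehicle-treated controls.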

[17] = at 5.0 µM (retest, dose inferred, filed as 0.5)
[18] = at 50.0 µM (retest, dose inferred, filed as 5.0)

Measured: growth inhibition

C[n+]1c(/C=C/c2ccc(/C=N/NC(=O)c3ccc(C(=O)N/N=C/c4ccc(/C=C/c5cn6ccccc6[n+]5C)cc4)cc3)cc2)cn2ccccc21
inactive: [1]; at 1.2 µM 45% | [2]; at 1.2 µM 52% | [4]; at 1.2 µM 46%
active: [1]; at 3.7 µM 98% | [1]; at 11.0 µM 96% | [1]; at 33.0 µM 98% | [1]; at 100.0 µM 97% | [2]; at 3.7 µM 99% | [2]; at 11.0 µM 98% | [2]; at 33.0 µM 97% | [2]; at 100.0 µM 94% | [3]; [17] 90% | [3]; [18] 98% | [3]; at 50.0 µM 91.7% | [4]; at 3.7 µM 98% | [4]; at 11.0 µM 95% | [4]; at 33.0 µM 96% | [4]; at 100.0 µM 93%

CCCCCCCCN1COCC(COc2ccccc2C)OC1 (centres undefined)
active: [5]; at 100.0 µM 99% | [6]; at 100.0 µM 96% | [8]; at 100.0 µM 99% | [9]; at 50.0 µM 97.3% | [9]; at 100.0 µM 99% | [10]; at 50.0 µM 85.3% | [10]; at 100.0 µM 99% | [11]; at 100.0 µM 99% | [12]; at 50.0 µM 93.3% | [13]; at 100.0 µM 99% | [15]; at 50.0 µM 76.5% | [15]; at 100.0 µM 98% | [1]; at 100.0 µM 99% | [2]; at 100.0 µM 99% | [3]; at 50.0 µM 95% | [4]; at 100.0 µM 99%
inactive: [5]; at 1.2 µM -3% | [5]; at 3.7 µM 0% | [5]; at 11.0 µM 1% | [5]; at 33.0 µM 13% | [6]; at 1.2 µM -1% | [6]; at 3.7 µM -1% | [6]; at 11.0 µM 2% | [6]; at 33.0 µM 8% | [7]; at 1.2 µM -7% | [7]; at 3.7 µM -4% | [7]; at 11.0 µM -2% | [7]; at 33.0 µM 11% | [7]; at 100.0 µM 18% | [8]; at 1.2 µM -1% | [8]; at 3.7 µM -2% | [8]; at 11.0 µM 0% | [8]; at 33.0 µM 5% | [9]; at 1.2 µM -2% | [9]; at 3.7 µM -4% | [9]; [17] 0% | [9]; at 11.0 µM 3% | [9]; at 33.0 µM 5% | [9]; [18] 5% | [10]; at 1.2 µM -4% | [10]; at 3.7 µM -4% | [10]; [17] 3% | [10]; at 11.0 µM -6% | [10]; at 33.0 µM 2% | [10]; [18] -7% | [11]; at 1.2 µM 0% | [11]; at 3.7 µM 1% | [11]; at 11.0 µM 1% | [11]; at 33.0 µM 22% | [12]; [17] -1% | [12]; [18] 1% | [13]; at 1.2 µM -4% | [13]; at 3.7 µM 0% | [13]; at 11.0 µM -58% | [13]; at 33.0 µM 9% | [14]; [17] 20% | [14]; [18] 44% | [14]; at 50.0 µM 55.2% | [15]; at 1.2 µM -9% | [15]; at 3.7 µM -7% | [15]; [17] -25% | [15]; at 11.0 µM 5% | [15]; at 33.0 µM 15% | [15]; [18] 1% | [1]; at 1.2 µM -1% | [1]; at 3.7 µM 0% | [1]; at 11.0 µM 0% | [1]; at 33.0 µM 13% | [2]; at 1.2 µM -1% | [2]; at 3.7 µM 0% | [2]; at 11.0 µM 0% | [2]; at 33.0 µM -17% | [3]; [17] -8% | [3]; [18] -2% | [4]; at 1.2 µM -15% | [4]; at 3.7 µM -4% | [4]; at 11.0 µM 4% | [4]; at 33.0 µM 11%

CCc1c(Cl)c(C)c(Cl)c(O)c1Cl
active: [5]; at 33.0 µM 97% | [5]; at 100.0 µM 99% | [6]; at 33.0 µM 93% | [6]; at 100.0 µM 98% | [7]; at 33.0 µM 87% | [7]; at 100.0 µM 96% | [8]; at 33.0 µM 98% | [8]; at 100.0 µM 99% | [9]; at 33.0 µM 96% | [9]; [18] 98% | [9]; at 50.0 µM 92% | [9]; at 100.0 µM 99% | [10]; at 33.0 µM 95% | [10]; [18] 98% | [10]; at 50.0 µM 93.3% | [10]; at 100.0 µM 97% | [11]; at 33.0 µM 98% | [11]; at 100.0 µM 99% | [12]; [18] 97% | [12]; at 50.0 µM 93.8% | [14]; [18] 98% | [14]; at 50.0 µM 92.8% | [15]; at 33.0 µM 96% | [15]; [18] 98% | [15]; at 50.0 µM 92.9% | [15]; at 100.0 µM 99% | [1]; at 33.0 µM 97% | [1]; at 100.0 µM 99% | [2]; at 33.0 µM 95% | [2]; at 100.0 µM 99% | [16]; at 33.0 µM 96% | [16]; at 100.0 µM 99% | [3]; [18] 98% | [3]; at 50.0 µM 92%
inactive: [5]; at 1.2 µM -22% | [5]; at 3.7 µM -30% | [5]; at 11.0 µM -9% | [6]; at 1.2 µM -27% | [6]; at 3.7 µM -25% | [6]; at 11.0 µM 1% | [7]; at 1.2 µM -7% | [7]; at 3.7 µM 0% | [7]; at 11.0 µM 32% | [8]; at 1.2 µM -33% | [8]; at 3.7 µM -32% | [8]; at 11.0 µM -14% | [9]; at 1.2 µM -11% | [9]; at 3.7 µM -28% | [9]; [17] 57% | [9]; at 11.0 µM 6% | [10]; at 1.2 µM -28% | [10]; at 3.7 µM -12% | [10]; [17] 61% | [10]; at 11.0 µM 2% | [11]; at 1.2 µM -11% | [11]; at 3.7 µM -12% | [11]; at 11.0 µM 10% | [12]; [17] -16% | [14]; [17] 38% | [15]; at 1.2 µM 1% | [15]; at 3.7 µM -4% | [15]; [17] 16% | [15]; at 11.0 µM 5% | [1]; at 1.2 µM -8% | [1]; at 3.7 µM -12% | [1]; at 11.0 µM 2% | [2]; at 1.2 µM -12% | [2]; at 3.7 µM -8% | [2]; at 11.0 µM 7% | [16]; at 1.2 µM -4% | [16]; at 3.7 µM -13% | [16]; at 11.0 µM 14% | [3]; [17] 38%
